According to PubChem BioAssay (NCI):
The panel holds about 83,000 compounds, 20% with a hit somewhere; the sample as a whole holds those more often.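 Method: cells in 96-well plates; compound added at one concentration; 48 h incubation; percent growth measured; values under 10 scored active.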 Calls of active or inactive are those of the source.

tested on: HCT-116 colon; assay: NCI-60 one-dose screen, 48 h (100 = growth as untreated, 0 = no growth, -100 = all killed); settings: 10 µM

SMILES | growth
N#Cc1ccc(-c2nn(-c3ccc(C(=O)O)cc3)cc2CNc2cc(Cl)cc(C(F)(F)F)c2)cc1 | -2.71% (active)
CN1C(=O)N(C)C2SC(N/N=C/c3ccccc3F)=NC21 (centres undefined) | 37.5% (inactive)
COc1cc2c(cc1OC)/C(=C\c1sc(Nc3ccc(O)cc3)nc1O)C(C(=O)O)=N2 | 21.4% (inactive)
CN1CCN(c2ccc(C(=O)/C=C/c3cc(C(F)(F)F)ccc3Cl)cc2)CC1 | -61.7% (active)
CC(=O)c1cc(C(=O)c2ccc3c(c2)NC(=O)CO3)n2ccc3ccccc3c12 | 45% (inactive)
COc1ccc(C(=O)NC(=S)N2CCN(c3ncnc4c3cnn4-c3ccccc3)CC2)cc1 | 66.6% (inactive)
CC(=O)Nc1nc(-c2ccc(N3CCN(C)CC3)c(NS(=O)(=O)c3cccc4c(N(C)C)cccc34)c2)cs1 | 28.2% (inactive)
O=[N+]([O-])c1ccc(-c2nc(-c3ccccc3)c(-c3ccccc3)n2-c2ccc(S(=O)(=O)Nc3ncccn3)cc2)cc1 | 30.6% (inactive)
O=C(c1ccc(Cl)cc1)C1[C@H](c2ccc(Br)cc2)[C@@H](c2ccccc2)NC12C(=O)Nc1ccc(Br)cc12 (some centres undefined) | 1.39% (active)
O=C(CSc1nnc(-c2c[nH]c3ccccc23)n1-c1ccccc1)c1ccc(Cl)cc1 | 45.7% (inactive)
Cc1noc2c(Cc3ccccc3)nn(CC(=O)N/N=C/c3ccc(Cl)cc3)c(=O)c12 | 26.4% (inactive)
O=C(NO)c1ccc(CNC(=O)[C@H]2Cc3c([nH]c4ccccc34)[C@H](c3ccc(Cl)cc3)N2)cc1 | 1.03% (active)
COc1ccc(C(C)=C(c2ccc(OCCCN(C)C)cc2)c2ccc(OCCCN(C)C)cc2)cc1 | -72.1% (active)
O=C(NCCCCC(c1ccc(F)cc1)c1ccc(F)cc1)NCCCc1cccnc1 | 3.26% (active)
O=C(Nc1cccc(-c2cn(-c3ccc4oc(=O)ccc4c3)nn2)c1)Nc1cc(C(F)(F)F)cc(C(F)(F)F)c1 | 29.1% (inactive)
CC(C)Sc1nc(NC2CC2)c(C#N)c(-c2ccccc2)n1 | 46.7% (inactive)
COc1ccc(CN2[C@@H](C(=O)NCc3ccc(C(=O)NO)cc3)Cc3c([nH]c4ccccc34)[C@@H]2C)cc1 | 9.97% (active)
COC1=C[C@]23CCC(=O)N2CCc2cc4c(cc2[C@@H]3[C@@H]1OC(=O)CCCC(C)C)OCO4 | 19.2% (inactive)
C=CC(=O)Nc1ccc(C(=O)/C=C/c2ccc(N(C)CCF)cc2)c(O)c1 | -66.2% (active)

SMILES | growth
OCc1[nH]nc2cc(Nc3ncc4ccc(Br)c(OC5CCC(O)CC5)c4n3)ccc12 (centres undefined) | 6.59% (active)
OCCNc1oc(-c2ccccc2)nc1[P+](c1ccccc1)(c1ccccc1)c1ccccc1 | 7.76% (active)
CCCCOc1ccc(Nc2nc3ccccc3nc2Nc2ccc(OCCCC)cc2)cc1 | 49% (inactive)
C=C[C@@]12CN3CC[C@]1(O)[C@@](C(=O)OC)(CO2)c1[nH]c2ccccc2c1C3 | 57.9% (inactive)
COc1ccc(NC(=O)CSc2nnc(-c3ccc4nc(-c5ccc(Cl)cc5)[nH]c4c3)o2)cc1 | 23.2% (inactive)
Cc1ccc(-c2ccc(SCC(=O)Nc3ccc(Cl)c(C(F)(F)F)c3)nn2)cc1 | 10.3% (inactive)
CN1CCN(Cc2ccc(NC(=O)c3cncc(C#Cc4cnc5ccc(N[C@H]6CCOC6)nn45)c3)cc2C(F)(F)F)CC1 | -62.6% (active)
CN(C)c1ccc(/C=C/c2nc3ccccc3c(=O)n2CC(=O)Nc2ccccc2)cc1 | 31.1% (inactive)
COc1ccccc1NCc1ccc(CO)n1-c1ccc(C)cc1 | 80% (inactive)
Cc1ccc(-c2nc3ccc(C(=O)N=Nc4c(O)[nH]c5ccc(Cl)cc45)cc3[nH]2)cc1 | 0.963% (active)
CN1CCN(c2ccc(Nc3nc(N4CCN(S(=O)(=O)c5ccc(Cl)cc5)CC4)c4sccc4n3)cc2)CC1 | -49.9% (active)
N#Cc1c(-c2ccc(Cl)cc2)cc(-c2ccccc2)nc1OCc1ccccc1 | 53.7% (inactive)
CN1CCO/C1=C(/NC(=O)c1ccc(Cl)cc1)[P+](c1ccccc1)(c1ccccc1)c1ccccc1 | 45.9% (inactive)
O=C(Cc1ccc2c(c1)CN(C1CCC(=O)NC1=O)C2=O)NCCc1ccccc1 (centres undefined) | 70.8% (inactive)
N#Cc1c(NC(=O)c2ccc(C(F)(F)F)c(Cl)c2)sc2c1CCC(=O)C2 | -44.9% (active)
COc1ccc2[nH]c(=O)c(CSc3nccc(-c4ccc(Cl)cc4)n3)cc2c1 | -30.5% (active)
C=C1CCC2C3(C)COC(c4c(F)cccc4F)OC3CCC2(C)C1C/C=C1/C(=O)OCC1O (centres undefined) | -59.2% (active)
COc1ccc([C@H]2C(C(=O)c3ccc(Cl)cc3)C3(N[C@@H]2c2ccccc2)C(=O)Nc2ccc(Cl)cc23)cc1 (some centres undefined) | 2.1% (active)

tested on: HCC-2998 colon; assay: as above; settings: 10 µM

SMILES | growth
N#Cc1ccc(-c2nn(-c3ccc(C(=O)O)cc3)cc2CNc2cc(Cl)cc(C(F)(F)F)c2)cc1 | -27.7% (active)
CN1C(=O)N(C)C2SC(N/N=C/c3ccccc3F)=NC21 (centres undefined) | 88.5% (inactive)
COc1cc2c(cc1OC)/C(=C\c1sc(Nc3ccc(O)cc3)nc1O)C(C(=O)O)=N2 | 36.7% (inactive)
CN1CCN(c2ccc(C(=O)/C=C/c3cc(C(F)(F)F)ccc3Cl)cc2)CC1 | -98.1% (active)
CC(=O)c1cc(C(=O)c2ccc3c(c2)NC(=O)CO3)n2ccc3ccccc3c12 | 87.8% (inactive)
COc1ccc(C(=O)NC(=S)N2CCN(c3ncnc4c3cnn4-c3ccccc3)CC2)cc1 | 87% (inactive)
CC(=O)Nc1nc(-c2ccc(N3CCN(C)CC3)c(NS(=O)(=O)c3cccc4c(N(C)C)cccc34)c2)cs1 | 43% (inactive)
O=[N+]([O-])c1ccc(-c2nc(-c3ccccc3)c(-c3ccccc3)n2-c2ccc(S(=O)(=O)Nc3ncccn3)cc2)cc1 | 42.9% (inactive)
O=C(c1ccc(Cl)cc1)C1[C@H](c2ccc(Br)cc2)[C@@H](c2ccccc2)NC12C(=O)Nc1ccc(Br)cc12 (some centres undefined) | -98.5% (active)
O=C(CSc1nnc(-c2c[nH]c3ccccc23)n1-c1ccccc1)c1ccc(Cl)cc1 | 78.1% (inactive)
Cc1noc2c(Cc3ccccc3)nn(CC(=O)N/N=C/c3ccc(Cl)cc3)c(=O)c12 | 79.7% (inactive)
O=C(NO)c1ccc(CNC(=O)[C@H]2Cc3c([nH]c4ccccc34)[C@H](c3ccc(Cl)cc3)N2)cc1 | -53.2% (active)
COc1ccc(C(C)=C(c2ccc(OCCCN(C)C)cc2)c2ccc(OCCCN(C)C)cc2)cc1 | -91.6% (active)
O=C(NCCCCC(c1ccc(F)cc1)c1ccc(F)cc1)NCCCc1cccnc1 | 29.2% (inactive)
O=C(Nc1cccc(-c2cn(-c3ccc4oc(=O)ccc4c3)nn2)c1)Nc1cc(C(F)(F)F)cc(C(F)(F)F)c1 | 33.1% (inactive)
CC(C)Sc1nc(NC2CC2)c(C#N)c(-c2ccccc2)n1 | 97% (inactive)
COc1ccc(CN2[C@@H](C(=O)NCc3ccc(C(=O)NO)cc3)Cc3c([nH]c4ccccc34)[C@@H]2C)cc1 | 14.6% (inactive)
COC1=C[C@]23CCC(=O)N2CCc2cc4c(cc2[C@@H]3[C@@H]1OC(=O)CCCC(C)C)OCO4 | 21.8% (inactive)
C=CC(=O)Nc1ccc(C(=O)/C=C/c2ccc(N(C)CCF)cc2)c(O)c1 | -78.4% (active)

SMILES | growth
OCc1[nH]nc2cc(Nc3ncc4ccc(Br)c(OC5CCC(O)CC5)c4n3)ccc12 (centres undefined) | -49% (active)
OCCNc1oc(-c2ccccc2)nc1[P+](c1ccccc1)(c1ccccc1)c1ccccc1 | 9.06% (active)
CCCCOc1ccc(Nc2nc3ccccc3nc2Nc2ccc(OCCCC)cc2)cc1 | 106% (inactive)
C=C[C@@]12CN3CC[C@]1(O)[C@@](C(=O)OC)(CO2)c1[nH]c2ccccc2c1C3 | 89.4% (inactive)
COc1ccc(NC(=O)CSc2nnc(-c3ccc4nc(-c5ccc(Cl)cc5)[nH]c4c3)o2)cc1 | 111% (inactive)
Cc1ccc(-c2ccc(SCC(=O)Nc3ccc(Cl)c(C(F)(F)F)c3)nn2)cc1 | 12.9% (inactive)
CN1CCN(Cc2ccc(NC(=O)c3cncc(C#Cc4cnc5ccc(N[C@H]6CCOC6)nn45)c3)cc2C(F)(F)F)CC1 | -96.4% (active)
CN(C)c1ccc(/C=C/c2nc3ccccc3c(=O)n2CC(=O)Nc2ccccc2)cc1 | 58.2% (inactive)
COc1ccccc1NCc1ccc(CO)n1-c1ccc(C)cc1 | 114% (inactive)
Cc1ccc(-c2nc3ccc(C(=O)N=Nc4c(O)[nH]c5ccc(Cl)cc45)cc3[nH]2)cc1 | -66.8% (active)
CN1CCN(c2ccc(Nc3nc(N4CCN(S(=O)(=O)c5ccc(Cl)cc5)CC4)c4sccc4n3)cc2)CC1 | -8.56% (active)
N#Cc1c(-c2ccc(Cl)cc2)cc(-c2ccccc2)nc1OCc1ccccc1 | 95% (inactive)
CN1CCO/C1=C(/NC(=O)c1ccc(Cl)cc1)[P+](c1ccccc1)(c1ccccc1)c1ccccc1 | 89.1% (inactive)
O=C(Cc1ccc2c(c1)CN(C1CCC(=O)NC1=O)C2=O)NCCc1ccccc1 (centres undefined) | -11.4% (active)
N#Cc1c(NC(=O)c2ccc(C(F)(F)F)c(Cl)c2)sc2c1CCC(=O)C2 | -74.4% (active)
COc1ccc2[nH]c(=O)c(CSc3nccc(-c4ccc(Cl)cc4)n3)cc2c1 | 48.3% (inactive)
C=C1CCC2C3(C)COC(c4c(F)cccc4F)OC3CCC2(C)C1C/C=C1/C(=O)OCC1O (centres undefined) | -65% (active)
COc1ccc([C@H]2C(C(=O)c3ccc(Cl)cc3)C3(N[C@@H]2c2ccccc2)C(=O)Nc2ccc(Cl)cc23)cc1 (some centres undefined) | -59.3% (active)
